Several values for one entry are separate records, joined by “and”; a condition that tells them apart may be missing. Identical values can stand only once. The campaign covered roughly 5,500 compounds. About 2,000 (36%) were called active. About 18% were inconclusive and are not listed. Rule as the data show it: active = normalized growth mostly below about 0.91 (no sharp cut-off); inconclusive = no clear call, values can overlap the other calls; inactive = mostly above about 0.92. The list shows a part of the results.
Test: chemical genetic growth profiling, strain panel (AID 1159580);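 also: tested at 20 µM; growth read once vehicle control cultures reached saturation at 30 °C; 1 = growth at the plate median or of vehicle wells; lower values mean less growth of the strain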
Details: growth OD
[1] = S. cerevisiae deletion strains, locus YAL040C, strain CLN3, active compounds read low
[2] = S. cerevisiae deletion strains, locus YDR150W, strain NUM1, active compounds read low
[3] = S. cerevisiae deletion strains, locus YDR363W, strain ESC2, active compounds read low
[4] = S. cerevisiae deletion strains, locus YER002W, strain NOP16, active compounds read low
[5] = S. cerevisiae deletion strains, locus YGR229C, strain SMI1, active compounds read low
[6] = S. cerevisiae deletion strains, locus YNL153C, strain GIM3, active compounds read low
[7] = S. cerevisiae deletion strains, locus YNL175C, strain NOP13, active compounds read low
[8] = S. cerevisiae deletion strains, locus YNL197C, strain WHI3, active compounds read low
[9] = S. cerevisiae deletion strains, locus YNL224C, strain SQS1, active compounds read low
[10] = S. cerevisiae deletion strains, locus YNL322C, strain KRE1, active compounds read low
[11] = S. cerevisiae deletion strains, locus YOR083W, strain WHI5 (second series), active compounds read low
[12] = S. cerevisiae deletion strains, locus YPL055C, strain LGE1, active compounds read low

Measured: normalized growth

CN(C)c1nc(N)c(C(=O)N=C(N)N)nc1Cl
inactive: S. cerevisiae deletion strains, locus YAL013W, strain DEP1, active compounds read low 1.01 | [1] 1 | S. cerevisiae deletion strains, locus YBR021W, strain FUR4, active compounds read low 1.01 | S. cerevisiae deletion strains, locus YBR229C, strain ROT2, active compounds read low 1.01 | S. cerevisiae deletion strains, locus YCL029C, strain bik1, active compounds read low 1.01 | S. cerevisiae deletion strains, locus YDL035C, strain GPR1, active compounds read low 1.03 | S. cerevisiae deletion strains, locus YDL074C, strain BRE1, active compounds read low 0.983 | S. cerevisiae deletion strains, locus YDL101C, strain DUN1, active compounds read low 1.01 | S. cerevisiae deletion strains, locus YDL134C, strain PPH21, active compounds read low 0.999 | S. cerevisiae deletion strains, locus YDL185W, strain tfp1, active compounds read low 1.01 | S. cerevisiae deletion strains, locus YDL192W, strain arf1, active compounds read low 1.01 | S. cerevisiae deletion strains, locus YDR101C, strain arx1, active compounds read low 1 | [2] 0.982 and 0.999 | S. cerevisiae deletion strains, locus YDR162C, strain NBP2, active compounds read low 0.985 | S. cerevisiae deletion strains, locus YDR318W, strain mcm21, active compounds read low 1.02 | [3] 1 | S. cerevisiae deletion strains, locus YDR388W, active compounds read low 1 | S. cerevisiae deletion strains, locus YDR502C, strain sam2, active compounds read low 0.983 | S. cerevisiae deletion strains, locus YEL061C, strain CIN8, active compounds read low 1.01 | [4] 1.01 | S. cerevisiae deletion strains, locus YER110C, active compounds read low 1.02 | S. cerevisiae deletion strains, locus YER155C, strain BEM2, active compounds read low 1.01 | S. cerevisiae deletion strains, locus YER167W, strain BCK2, active compounds read low 1.02 | S. cerevisiae deletion strains, locus YGL078C, strain dbp3, active compounds read low 0.989 | S. cerevisiae deletion strains, locus YGL086W, strain mad1, active compounds read low 1.02 | S. cerevisiae deletion strains, locus YGL248W, strain PDE1, active compounds read low 1 | S. cerevisiae deletion strains, locus YGR078C, strain PAC10, active compounds read low 0.99 | S. cerevisiae deletion strains, locus YGR135W, strain pre9, active compounds read low 0.967 | [5] 1 | S. cerevisiae deletion strains, locus YGR252W, strain gcn5, active compounds read low 1.02 | S. cerevisiae deletion strains, locus YHR030C, strain SLT2, active compounds read low 1.01 | S. cerevisiae deletion strains, locus YHR079C, strain IRE1 (second series), active compounds read low 1.01 | S. cerevisiae deletion strains, locus YHR094C, strain hxt1, active compounds read low 0.998 | S. cerevisiae deletion strains, locus YHR129C, strain ARP1, active compounds read low 1.01 | S. cerevisiae deletion strains, locus YHR200W, strain rpn10, active compounds read low 1 | S. cerevisiae deletion strains, locus YIL066C, strain RNR3, active compounds read low 1.02 | S. cerevisiae deletion strains, locus YIL073C, strain SPO22, active compounds read low 1.07 | S. cerevisiae deletion strains, locus YIL125W, strain kgd1, active compounds read low 1 | S. cerevisiae deletion strains, locus YIR030C, strain dcg1, active compounds read low 0.998 | S. cerevisiae deletion strains, locus YJL095W, strain BCK1, active compounds read low 0.997 | S. cerevisiae deletion strains, locus YJL134W, strain LCB3, active compounds read low 1 | S. cerevisiae deletion strains, locus YJL168C, strain set2, active compounds read low 1 | S. cerevisiae deletion strains, locus YJL187C, strain SWE1 (second series), active compounds read low 0.988 | S. cerevisiae deletion strains, locus YJR043C, strain POL32, active compounds read low 1.03 | S. cerevisiae deletion strains, locus YJR075W, strain HOC1, active compounds read low 1.01 | S. cerevisiae deletion strains, locus YKL009W, strain mrt4, active compounds read low 1.06 | S. cerevisiae deletion strains, locus YKL068W, active compounds read low 0.997 | S. cerevisiae deletion strains, locus YKL085W, strain MDH1 (second series), active compounds read low 1.01 | S. cerevisiae deletion strains, locus YKL085W, strain MDH1, active compounds read low 1.01 | S. cerevisiae deletion strains, locus YKL190W, strain CNB1, active compounds read low 1.01 | S. cerevisiae deletion strains, locus YKR001C, strain vps1, active compounds read low 1.02 | S. cerevisiae deletion strains, locus YLR039C, strain RIC1, active compounds read low 1.06 | S. cerevisiae deletion strains, locus YLR058C, strain SHM2, active compounds read low 1.01 | S. cerevisiae deletion strains, locus YLR102C, strain apc9, active compounds read low 1 | S. cerevisiae deletion strains, locus YLR262C, strain YPT6, active compounds read low 1.04 | S. cerevisiae deletion strains, locus YLR268W, strain sec22, active compounds read low 0.988 | S. cerevisiae deletion strains, locus YLR330W, strain CHS5, active compounds read low 1.01 | S. cerevisiae deletion strains, locus YLR342W, strain FKS1 (second series), active compounds read low 1.07 | S. cerevisiae deletion strains, locus YLR371W, strain rom2, active compounds read low 1.01 | S. cerevisiae deletion strains, locus YLR418C, strain cdc73, active compounds read low 0.925 | S. cerevisiae deletion strains, locus YML016C, strain PPZ1, active compounds read low 1 | S. cerevisiae deletion strains, locus YML032C, strain rad52, active compounds read low 1.03 | S. cerevisiae deletion strains, locus YML124C, strain tub3, active compounds read low 0.999 | S. cerevisiae deletion strains, locus YMR078C, strain ctf18, active compounds read low 1.01 | S. cerevisiae deletion strains, locus YMR223W, strain ubp8, active compounds read low 1.02 | S. cerevisiae deletion strains, locus YMR263W, strain SAP30, active compounds read low 0.988 | S. cerevisiae deletion strains, locus YMR307W, strain GAS1, active compounds read low 1.06 | S. cerevisiae deletion strains, locus YNL067W, strain RPL9B, active compounds read low 0.986 | S. cerevisiae deletion strains, locus YNL128W, strain TEP1, active compounds read low 1.01 | [6] 0.999 and 0.967 | [7] 1.01 | [8] 1 | [9] 1.01 | S. cerevisiae deletion strains, locus YNL233W, strain BNI4, active compounds read low 0.989 | S. cerevisiae deletion strains, locus YNL250W, strain rad50, active compounds read low 1.01 | S. cerevisiae deletion strains, locus YNL271C, strain bni1, active compounds read low 1.01 | S. cerevisiae deletion strains, locus YNL298W, strain CLA4, active compounds read low 1.01 | S. cerevisiae deletion strains, locus YNL307C, strain MCK1, active compounds read low 1.02 | [10] 1.01 | S. cerevisiae deletion strains, locus YNR052C, strain pop2, active compounds read low 1.02 | S. cerevisiae deletion strains, locus YOL006C, strain TOP1, active compounds read low 0.981 | S. cerevisiae deletion strains, locus YOL012C, strain htz1 1.37 | S. cerevisiae deletion strains, locus YOL147C, strain pex11, active compounds read low 1.01 | S. cerevisiae deletion strains, locus YOR061W, strain CKA2, active compounds read low 1.01 | S. cerevisiae deletion strains, locus YOR069W, strain VPS5, active compounds read low 1.01 | [11] 1.01 | S. cerevisiae deletion strains, locus YOR136W, strain idh2, active compounds read low 1 | S. cerevisiae deletion strains, locus YOR144C, strain elg1, active compounds read low 1 | S. cerevisiae deletion strains, locus YOR184W, strain ser1, active compounds read low 1.05 | S. cerevisiae deletion strains, locus YOR316C, strain cot1, active compounds read low 1 | [12] 0.956 | S. cerevisiae deletion strains, locus YPL241C, strain CIN2, active compounds read low 0.999 | S. cerevisiae deletion strains, locus YPR119W, strain clb2, active compounds read low 0.988 | S. cerevisiae deletion strains, locus YPR141C, strain kar3, active compounds read low 0.999 | S. cerevisiae deletion strains, locus YPR163C, strain tif3, active compounds read low 0.999 | S. cerevisiae deletion strains, locus YPR167C, strain met16, active compounds read low 1 | S. cerevisiae deletion strains, strain wtn01, active compounds read low 0.997 | S. cerevisiae strains, strain wild type, active compounds read low 1.01

NC(=NCc1ccccc1)NC(=O)c1nc(Cl)c(N)nc1N
inactive: [1] 1 | [2] 1.02 | [3] 0.994 | [4] 1.01 | [5] 0.999 | [6] 0.993 | [7] 1.01 | [8] 0.996 | [9] 1.02 | [10] 1.01 | [11] 0.965 | [12] 1.01

Reference: PubChem BioAssay AID1159580 (chemical genetic matrix, 2015)
